Experimental data: PubChem BioAssay AID1159580 (chemical genetic matrix, 2015)
The campaign covered roughly 5,500 compounds. About 2,000 (36%) were called active. Not shown: some 18% with an inconclusive outcome. No stated cut-off is given here; in the data, active means normalized growth mostly below about 0.91 (no sharp cut-off); inconclusive means no clear call, values can overlap the other calls; inactive means mostly above about 0.92. This is one part of the list.

Assay: chemical genetic growth profiling, strain panel (AID 1159580);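 further: tested at 20 µM; growth read once vehicle control cultures reached saturation at 30 °C; 1 = growth at the plate median or of vehicle wells; lower values mean less growth of the strain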
Details: growth OD

Measured: normalized growth

CC1=NN(c2ccccc2)C(=O)C1
active: S. cerevisiae deletion strains, locus YLR418C, strain cdc73, active compounds read low 0.78 | S. cerevisiae deletion strains, locus YNL307C, strain MCK1, active compounds read low 0.796
inactive: S. cerevisiae deletion strains, locus YJR075W, strain HOC1, active compounds read low 0.979 | S. cerevisiae deletion strains, locus YKL009W, strain mrt4, active compounds read low 0.991 | S. cerevisiae deletion strains, locus YKL068W, active compounds read low 0.98 | S. cerevisiae deletion strains, locus YKL085W, strain MDH1 (second series), active compounds read low 0.963 | S. cerevisiae deletion strains, locus YKL085W, strain MDH1, active compounds read low 0.963 | S. cerevisiae deletion strains, locus YKL160W, strain elf1, active compounds read low 0.951 | S. cerevisiae deletion strains, locus YKL190W, strain CNB1, active compounds read low 0.994 | S. cerevisiae deletion strains, locus YKR001C, strain vps1, active compounds read low 0.961 | S. cerevisiae deletion strains, locus YKR026C, strain gcn3, active compounds read low 0.994 | S. cerevisiae deletion strains, locus YKR091W, strain srl3, active compounds read low 0.986 | S. cerevisiae deletion strains, locus YLL001W, strain dnm1, active compounds read low 0.951 | S. cerevisiae deletion strains, locus YLL026W, active compounds read low 0.984 | S. cerevisiae deletion strains, locus YLL041C, strain sdh2, active compounds read low 0.99 | S. cerevisiae deletion strains, locus YLR027C, strain aat2, active compounds read low 0.994 | S. cerevisiae deletion strains, locus YLR039C, strain RIC1, active compounds read low 0.782 | S. cerevisiae deletion strains, locus YLR058C, strain SHM2, active compounds read low 0.965 | S. cerevisiae deletion strains, locus YLR102C, strain apc9, active compounds read low 1 | S. cerevisiae deletion strains, locus YLR221C, strain rsa3, active compounds read low 0.961 | S. cerevisiae deletion strains, locus YLR258W, strain gsy2, active compounds read low 0.957 | S. cerevisiae deletion strains, locus YLR262C, strain YPT6 (second series), active compounds read low 0.915 | S. cerevisiae deletion strains, locus YLR262C, strain YPT6, active compounds read low 0.725 | S. cerevisiae deletion strains, locus YLR268W, strain sec22, active compounds read low 0.908 | S. cerevisiae deletion strains, locus YLR320W, strain mms22, active compounds read low 0.962 | S. cerevisiae deletion strains, locus YLR330W, strain CHS5, active compounds read low 0.988 | S. cerevisiae deletion strains, locus YLR342W, strain FKS1 (second series), active compounds read low 0.832 | S. cerevisiae deletion strains, locus YLR342W, strain FKS1, active compounds read low 0.987 | S. cerevisiae deletion strains, locus YLR357W, strain rsc2, active compounds read low 1 | S. cerevisiae deletion strains, locus YLR370C, strain arc18, active compounds read low 0.987 | S. cerevisiae deletion strains, locus YLR371W, strain rom2, active compounds read low 0.913 | S. cerevisiae deletion strains, locus YLR384C, strain iki3, active compounds read low 0.982 | S. cerevisiae deletion strains, locus YML016C, strain PPZ1, active compounds read low 0.979 | S. cerevisiae deletion strains, locus YML032C, strain rad52, active compounds read low 0.922 | S. cerevisiae deletion strains, locus YML120C, strain ndi1, active compounds read low 0.974 | S. cerevisiae deletion strains, locus YML124C, strain tub3, active compounds read low 0.984 | S. cerevisiae deletion strains, locus YMR058W, strain fet3, active compounds read low 0.922 | S. cerevisiae deletion strains, locus YMR078C, strain ctf18, active compounds read low 0.969 | S. cerevisiae deletion strains, locus YMR125W, strain sto1, active compounds read low 0.998 | S. cerevisiae deletion strains, locus YMR129W, active compounds read low 0.996 | S. cerevisiae deletion strains, locus YMR205C, strain PFK2, active compounds read low 0.958 | S. cerevisiae deletion strains, locus YMR223W, strain ubp8, active compounds read low 0.925 | S. cerevisiae deletion strains, locus YMR231W, strain pep5, active compounds read low 0.984 | S. cerevisiae deletion strains, locus YMR263W, strain SAP30, active compounds read low 0.97 | S. cerevisiae deletion strains, locus YMR307W, strain GAS1, active compounds read low 0.7 | S. cerevisiae deletion strains, locus YNL067W, strain RPL9B, active compounds read low 0.992 | S. cerevisiae deletion strains, locus YNL071W, strain lat1, active compounds read low 0.922 | S. cerevisiae deletion strains, locus YNL128W, strain TEP1, active compounds read low 0.969 | S. cerevisiae deletion strains, locus YNL209W, strain ssb2, active compounds read low 0.993 | S. cerevisiae deletion strains, locus YNL233W, strain BNI4, active compounds read low 0.993 | S. cerevisiae deletion strains, locus YNL248C, strain rpa49, active compounds read low 0.973 | S. cerevisiae deletion strains, locus YNL250W, strain rad50, active compounds read low 0.957 | S. cerevisiae deletion strains, locus YNL271C, strain bni1, active compounds read low 0.925 | S. cerevisiae deletion strains, locus YNL298W, strain CLA4, active compounds read low 0.951 | S. cerevisiae deletion strains, locus YNL322C, strain KRE1 (second series), active compounds read low 0.977 | S. cerevisiae deletion strains, locus YNL322C, strain KRE1, active compounds read low 0.985 | S. cerevisiae deletion strains, locus YNR049C, strain mso1, active compounds read low 0.992 | S. cerevisiae deletion strains, locus YNR052C, strain pop2, active compounds read low 0.942 | S. cerevisiae deletion strains, locus YOL006C, strain TOP1, active compounds read low 0.997 | S. cerevisiae deletion strains, locus YOL012C, strain htz1 0.753 | S. cerevisiae deletion strains, locus YOL147C, strain pex11, active compounds read low 0.979 | S. cerevisiae deletion strains, locus YOR001W, strain rrp6, active compounds read low 0.972 | S. cerevisiae deletion strains, locus YOR061W, strain CKA2, active compounds read low 0.98 | S. cerevisiae deletion strains, locus YOR069W, strain VPS5, active compounds read low 0.982 | S. cerevisiae deletion strains, locus YOR070C, strain gyp1, active compounds read low 0.995 | S. cerevisiae deletion strains, locus YOR080W, strain dia2, active compounds read low 0.97 | S. cerevisiae deletion strains, locus YOR083W, strain WHI5, active compounds read low 0.939 | S. cerevisiae deletion strains, locus YOR106W, strain vam3, active compounds read low 0.959 | S. cerevisiae deletion strains, locus YOR136W, strain idh2, active compounds read low 0.966 | S. cerevisiae deletion strains, locus YOR144C, strain elg1, active compounds read low 0.988 | S. cerevisiae deletion strains, locus YOR184W, strain ser1, active compounds read low 0.927 | S. cerevisiae deletion strains, locus YOR265W, strain rbl2, active compounds read low 0.988 | S. cerevisiae deletion strains, locus YOR270C, strain vph1, active compounds read low 1.03 | S. cerevisiae deletion strains, locus YOR290C, strain snf2, active compounds read low 0.938 | S. cerevisiae deletion strains, locus YOR316C, strain cot1, active compounds read low 0.984 | S. cerevisiae deletion strains, locus YPL051W, strain arl3, active compounds read low 0.954 | S. cerevisiae deletion strains, locus YPL078C, strain atp4, active compounds read low 0.971 | S. cerevisiae deletion strains, locus YPL106C, strain sse1, active compounds read low 1.01 | S. cerevisiae deletion strains, locus YPL240C, strain hsp82, active compounds read low 0.987 | S. cerevisiae deletion strains, locus YPL241C, strain CIN2, active compounds read low 0.986 | S. cerevisiae deletion strains, locus YPR119W, strain clb2, active compounds read low 0.987 | S. cerevisiae deletion strains, locus YPR141C, strain kar3, active compounds read low 0.947 | S. cerevisiae deletion strains, locus YPR163C, strain tif3, active compounds read low 0.968 | S. cerevisiae deletion strains, locus YPR167C, strain met16, active compounds read low 0.969 | S. cerevisiae deletion strains, strain wtn01, active compounds read low 0.928 | S. cerevisiae strains, strain wild type, active compounds read low 0.98
